Experimental data taken from ChEMBL document CHEMBL3433997, “St. Jude Leishmania screening dataset” (2016).

molecular target: Glucose transporter (Leishmania mexicana) (UniProt O61059); test: ST_JUDE_LEISH: Cytotoxicity at 2uM final concentration against transgenic Leishmania Mexicana promastigotes LmGT2 that are glucose transport deficient and complemented with the L. Mexicana glucose transporter 2. Activity is measured by DNA content using SYBR green in vitro; assay type: functional

| SMILES | inhibition [%] |
| --- | --- |
| Cc1cc(NC(=O)c2cccs2)ccc1OC1CCN(Cc2ccc(C#N)cc2)CC1 | -0.42 |
| Oc1cccc(CNCCCN(Cc2ccccc2)c2ccccc2)c1 | 0.16 |
| C=CCCCNCC(NCCCNc1cc(=O)c2ccccc2[nH]1)c1cc(Br)cc(Br)c1 (stereo not given) | 0.77 |
| Fc1ccc2[nH]c(-c3cccc(-c4cccc(CNCC5CCCO5)c4)c3)nc2c1 (stereo not given) | -1.55 |
| CCC1N=C(N)N=C(N)N1OCc1ccc(Cl)c(Cl)c1 (stereo not given) | -0.8 |
| COc1ccc(Nc2nc(NN=Cc3cc(Br)c(O)cc3O)nc(Nc3ccc([N+](=O)[O-])cc3)n2)cc1 | 1.09 |
| CC(C)CNCc1cccc(-c2cccc(CNC3CCN(Cc4ccccc4)CC3)c2)c1 | 1.83 |
| COc1ccc2c(-c3ccccc3)noc2c1 | 1.42 |
| CCCCCn1c(Sc2ccc(C#N)c([N+](=O)[O-])c2)nnc1-c1cccc(Cl)c1 | -0.77 |
| Nc1ccc(-c2cnc3[nH]cc(-c4ccc(C(=O)O)cc4)c3c2)cn1 | 1.27 |
| NC(=O)c1cccc(C(=O)Nc2ccc(-c3cccc(-c4nc5cc(F)ccc5[nH]4)c3)cc2)c1 | 0.23 |
| Fc1ccc(Nc2ccnc3cc(-c4ccc(CN5CCOCC5)o4)ccc23)c(Cl)c1 | 7.49 |
| Cc1cc(CN2CCC(C(=O)Nc3ccc(-c4nc5ccccc5[nH]4)cc3)CC2)oc1C | 2.24 |
| Fc1ccc2[nH]c(-c3cccc(-c4cccc(CNCc5cnn(-c6ccccc6)n5)c4)c3)nc2c1 | 7.46 |
| Cc1cc(N)c2cc(NC(=O)c3ccc4ccccc4c3)ccc2n1 | 3.57 |
| COc1ccc2nccc(N3CCC(CCNCc4ccc5c(n4)NC(=O)CO5)CC3)c2n1 | 1.8 |
| CCOC(=O)c1sc(C(C)Nc2ccccc2)nc1-c1ccccc1 (stereo not given) | -1.6 |
| CCN(CC)CCN(Cc1ccc(-c2ccc(C(F)(F)F)cc2)cc1)C(=O)Cn1c(CCc2c(F)cc(F)cc2F)nc(=O)c2ccccc21 | 0.56 |
| COc1ccc(-c2ccc3c(-c4ccc(F)cc4)cnc(N)c3c2)cn1 | -0.22 |
| O=C(Cc1cccc(Cl)c1)Nc1cccc(-c2c[nH]c3nc(Nc4cccc(O)c4)ncc23)c1 | -0.68 |
| Cc1ccccc1C1CCN(C2CCC(NC(=O)/C=C/c3cccc(F)c3)CC2)CC1 (stereo not given) | 7.51 |
| O=C(Nc1ccncc1)Nc1ccc2c(c1)CCN(C1CCC1)CC2 | 11 |
| CC(C)NCc1ccc(-c2ccc(CN3CCCC(c4ccccc4)C3)cc2)c(C(=O)NCC2CCCCC2)c1 (stereo not given) | -6.06 |
| CCC(=O)N1CCc2cc(Br)cc(S(=O)(=O)N3CC(C)CC(C)C3)c21 (stereo not given) | 3.73 |
| c1ccn2c(Sc3ncnc4sccc34)ncc2c1 | -1.33 |
